In PubChem BioAssay AID2061323 (National Center for Advancing Translational Sciences (NCATS), 2025):
Inconclusive results are not listed. Activity calls are given as the source filed them. Calls come from the whole dose curve; as a rule, active = well fitted inhibition curve with a large enough effect; inconclusive = small, poorly fitted or top-dose-only effect; inactive = flat fitted curve, though single readings scatter.

Assay: Identification of antibody-drug conjugate (ADC) payloads which are substrates of ATP-binding cassette drug efflux transporters: ABCG2-HEK293-R5 cell line
Conditions: ABCG2-HEK293-R5 viability, CellTiter-Glo ATP luminescence, 48 h
Text: Antibody-drug conjugates (ADCs) feature an antibody recognizing a specific protein joined to a potent toxic payload. Numerous antibody-drug conjugates have received FDA approval; however, clinical resistance arises. Resistance mechanisms include decreased expression or mutation of the antibody target, impaired payload release, or increased expression of ATP-binding cassette (ABC) efflux transporters associated with multidrug resistance. We therefore sought to characterize the interaction of ABC multidrug transporters with ADC payloads. We performed a high-throughput screen with 27 common ADC payloads using cells lines expressing ABC transporters P-glycoprotein (P-gp, encoded by ABCB1) or ABCG2 (encoded by ABCG2). Confirmatory assays were also performed using cells transfected to express P-gp, ABCG2, or MRP1 (encoded by ABCC1). Several commonly used ADC payloads were substrates of P-gp, including calicheamicin gamma1, monomethyl auristatin E, DM1, and DM4. All the pyrrolobenzodiazepines tested - SJG136, SGD-1882, SG2057, and SG3199 - were substrates of P-gp, ABCG2, and MRP1. […] These findings highlight the risk of transporter-mediated resistance with certain ADC payloads and underscore the importance of selecting payloads that evade ABC transporter recognition in future ADC development.
HEK-293 cells were transfected with empty vector (pcDNA) or vector containing the human ABCB1 (MDR-19), ABCG2 (R-5), or ABCC1 gene (MRP1) and were maintained in EMEM with 2 mg/mL G418 added to maintain transporter expression. The HeLa derivative KB-3-1 and the P-gp overexpressing KB-8-5-11 subline were maintained in DMEM; KB-8-5-11 additionally received 100 ng/mL colchicine. H460 parental cells were obtained from the Division of Cancer Treatment and Diagnosis Tumor Repository, National Cancer Institute at Frederick, MD and were cultured in RPMI. The ABCG2 expressing subline H460 MX20 was generated by selecting H460 cells in 20 nM mitoxantrone. Media in all cases was supplemented with 10% FBS and 1% penicillin-streptomycin. We explored 27 common ADC payloads, in two orthogonal, paired cell line sets-a drug selected and transfected set for each transporter--to identify substrates of the ABC transporters P-gp and ABCG2. Compounds were sourced from Levena Biopharma (San Diego, CA), Selleck Chem (Houston, TX), ChemieTek (Indianapolis, IN), or Microsource Discovery Systems (Gaylordsville, CT). Screening was performed as previously described. Briefly, cells were plated at a density of 500 cells/well in 1536 well plates with compounds added using a 1536-head pin tool (Kalypsys, San Diego CA). Cells were incubated with cytotoxic drugs and processed with CellTiter Glo reagent (Promega, Madison, WI) to determine viability after 48 hours. […]

SMILES	Potency
CC[C@@]1(O)C(=O)OCc2c1cc1n(c2=O)Cc2cc3ccccc3nc2-1	13.4 nM (active)
CC[C@H](C)[C@@H]([C@@H](CC(=O)N1CCC[C@H]1[C@H](OC)[C@@H](C)C(=O)N[C@H](C)[C@@H](O)c1ccccc1)OC)N(C)C(=O)[C@@H](NC(=O)[C@H](C(C)C)N(C)C)C(C)C	8.4 nM (active)
COc1cc2cc(C(=O)N3C[C@@H](CCl)c4c3cc(O)c3ccccc43)[nH]c2c(OC)c1OC	21.2 nM (active)
COc1cc2cc(c1Cl)N(C)C(=O)C[C@H](OC(=O)[C@H](C)N(C)C(=O)CCC(C)(C)S)[C@]1(C)OC1[C@H](C)C1C[C@@](O)(NC(=O)O1)[C@H](OC)/C=C/C=C(\C)C2 (some centres undefined)	2.4 nM (active)
